The values below come from PubChem BioAssay AID651558 (National Center for Advancing Translational Sciences (NCATS), 2012).

The whole screen tested about 1,200 compounds, of which about 480 (40%) were called active. Another 29% or so got no clear call; they are omitted. The list shows a part of the results. A number with no mark means an inactive call. Calls come from the whole dose curve; as a rule, active = well fitted inhibition curve with a large enough effect; inconclusive = small, poorly fitted or top-dose-only effect; inactive = no such curve, though single readings can be large or run the other way.
% is set by controls: 0 for no effect and ±100 for the full control effect; potency is the fitted concentration of half-maximal effect.

The experiment in a line: qHTS Assay to Find Inhibitors of Chronic Active B-Cell Receptor Signaling: Hit Validation in Primary Screen. Note: nearly all actives have a fitted effect of over 75% in size. The conditions noted are these: ABC-DLBCL IkB-luc/CBR ratio luminescence, 4 h; series mostly up to 46.1 µM; activity change, negative = inhibition: at the top concentration. The gist of the method:
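TMD8 ABC-DLBCL cells carrying doxycycline-inducible IkBa-green luciferase fusion and free red luciferase, 0.5% FBS, dosed 46 uM–3 nM with doxycycline for 4 h at 37C. Green/red luminescence ratio normalized to basal and 10 uM MG-132.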
As to `CCNC(=S)N/N=C(\C)c1ccc(Cl)s1`, the “activity change, negative = inhibition” value is -17.5%.

Turning to `Cc1cccc(N(C)S(=O)(=O)c2ccc(-c3cc(C)no3)s2)c1`, the “activity change, negative = inhibition” value was 65.2%.

For `COc1cc(-c2noc(C)c2-c2ccc3[nH]ccc3c2)cc(OC)c1OC`, the Potency is 14.6 µM (active).

For the compound `CCc1ccc(S(=O)(=O)Nc2ccc(-c3ccc4nnc(C)n4n3)cc2)s1`, the Potency is 14.6 µM (active).

As for `CCN1C(=O)c2cccc3c(NC(=O)c4ccc(OC)c(OC)c4)ccc1c23`, the Potency is 10.3 µM (active).

As to `Cc1cccc(OCCCC(=O)NNC(=O)c2cccc(N(C)C)c2)c1`, the “activity change, negative = inhibition” value is -9.42%.

With `CCCCn1c(=O)c(F)cn(Cc2ccc(OC)c([N+](=O)[O-])c2)c1=O`, the “activity change, negative = inhibition” value is 28.8%.

For the compound `CCOc1ccccc1C1CC(=O)Nc2cc3c(cc21)OCCO3` (centres undefined), the Potency is 10.3 µM (active).

Turning to `O=C1N/C(=N/N=C/c2ccccc2O)SC1Cc1ccc(F)cc1` (centres undefined), the Potency was 9.2 µM (active).

For `O=Cc1ccccc1OCCOc1ccccc1C=O`, the Potency is 20.6 µM (active).

`CCCCC(=O)O[C@]1(C(=O)CO)CC[C@H]2[C@@H]3CCC4=CC(=O)CC[C@]4(C)[C@H]3[C@@H](O)C[C@@]21C`: the “activity change, negative = inhibition” value was -25.2%.

Take `O=C(c1ccc(CS(=O)c2ccccc2Cl)o1)N1CCN(c2ccccc2)CC1` (centres undefined): the Potency was 14.6 µM (active).

`Cc1nn(CCC(=O)NNC(=S)NCC(C)C)c(C)c1Br`: the “activity change, negative = inhibition” value was -4.7%.

Regarding `COC(=O)C1=C(C)NC(C)=C(C(=O)OC)C1/C=C/c1ccccc1`, the Potency was 20.6 µM (active).

For the compound `COc1cc2c(c(OC)c1OC)-c1ccc(N(C)CC(OC)OC)c(=O)cc1[C@@H](NC(C)=O)CC2`, the Potency is 5.8 µM (active).

Turning to `N=C1SCC(=O)N1c1ncc(Cc2cccc(Cl)c2)s1`, the Potency was 20.6 µM (active).

With `COc1cc(-c2noc(C)c2C#Cc2ccc(N)cc2)cc(OC)c1OC`, the Potency is 2.91 µM (active).

As to `Nc1ccc(C(=O)n2c3ccccc3c3ccccc32)cc1`, the Potency was 13 µM (active).

For `Cc1ccc2nc(SCC(=O)Nc3cc(C(F)(F)F)ccc3N3CCOCC3)[nH]c2c1`, the Potency is 2.06 µM (active).

As for `COc1ccccc1OCCCN1C(=O)C(=O)c2cccc(C)c21`, the “activity change, negative = inhibition” value was -9.96%.

As for `CCN(CC)c1ccc(-c2nn3c(-c4n[nH]c5c4CCC5)nnc3s2)cc1`, the Potency was 0.651 µM (active).

With `Cc1nc2c(C(F)(F)F)cccc2c2c1CCS2`, the Potency was 16.4 µM (active).

Take `O=C(CSc1cccc[n+]1[O-])CSc1cccc[n+]1[O-]`: the “activity change, negative = inhibition” value was -7%.

`COc1ccc(-c2cc(C(=O)NN)[nH]n2)cc1OC`: the “activity change, negative = inhibition” value was -13.1%.

For the compound `C=CCOc1c(OC)cc(/C=N/Nc2cccc(C(=O)O)c2)c(Br)c1Br`, the Potency was 2.91 µM (active).

For `CNc1nc(N)c([N+](=O)[O-])c(NCc2ccccc2)n1`, the “activity change, negative = inhibition” value was 58.3%.

For the compound `Nc1ncnc2c1ncn2C1OC(C(=O)NC2CC2)C(O)C1O` (centres undefined), the Potency was 0.058 µM (active).

Take `NNC(=O)c1[nH]c2ccc([N+](=O)[O-])cc2c1-c1ccccc1`: the “activity change, negative = inhibition” value is 2.28%.

On to `COc1ccc(NC(=O)C(=O)NCC2CCCN2S(=O)(=O)c2ccc(C)cc2)cc1` (centres undefined), for which the Potency was 0.517 µM (active).

For the compound `CCOc1ccc(Nc2cc(C)nc(-n3nc(C)cc3C)n2)cc1`, the Potency was 3.26 µM (active).

As for `O=C(Oc1ccc2ccc(OC(=O)N3CCOCC3)cc2c1)N1CCOCC1`, the “activity change, negative = inhibition” value was -7.41%.

Take `COc1ccc(-c2c(C)nn3c(N)c(C#N)cnc23)cc1OC`: the Potency was 20.6 µM (active).

On to `COc1cc2c(c(OC)c1OC)-c1ccc(OC)c(=O)cc1[C@@H](N(C)CC#CCO)CC2`, for which the Potency was 0.259 µM (active).

On to `CCOC(=O)C(C)Oc1cccc2c(=O)n(CC(=O)NCc3ccc(F)cc3)ccc12` (centres undefined), for which the Potency is 2.59 µM (active).

As for `Cc1ccc(NS(=O)(=O)c2cc(-c3n[nH]c(=O)c4ccccc34)ccc2C)cc1`, the Potency is 18.4 µM (active).

As to `C/C(CCC(C)C)=N\NC(=O)COc1ccccc1-c1ccccc1`, the “activity change, negative = inhibition” value was -6.47%.

Regarding `CC(C)Sc1ccccc1C(=O)Nc1ccc2c(c1)n(C)c(=O)n2C`, the “activity change, negative = inhibition” value is 113%.

As to `CC(=O)Nc1ccc(S(=O)(=O)NCC(=O)OC(C)c2ccccc2Cl)cc1` (centres undefined), the “activity change, negative = inhibition” value was -9.59%.

For the compound `Cc1cccc(C)c1OCC(=O)N/N=C/C=C/c1ccco1`, the “activity change, negative = inhibition” value was -9.1%.

As for `COc1cc2c(cc1OC)C(C)N(C(=O)c1cc(C)on1)CC2` (centres undefined), the Potency is 5.8 µM (active).

Regarding `CCN(CC)c1ccc2cc(-c3nc4ccccc4n3C)c(=O)oc2c1`, the Potency was 0.58 µM (active).

For `O=C(Cc1ccc(-c2ccccc2)cc1)NCc1ccccc1`, the Potency was 0.517 µM (active).

For `CCC(=O)[C@@]1(C)[C@H](C)C[C@H]2[C@@H]3CCC4=CC(=O)C=C[C@]4(C)[C@H]3[C@@H](O)C[C@@]21C`, the “activity change, negative = inhibition” value was -30%.

For the compound `COc1ccc(/C=N/NC(=O)c2[nH]c3ccc(Br)cc3c2-c2ccccc2)cc1`, the Potency was 0.231 µM (active).

Turning to `N#Cc1ccc(-c2cccs2)nc1SCc1cccnc1`, the Potency is 16.4 µM (active).

As for `CC1CCCCN1C(=S)NC(=O)c1cccs1` (centres undefined), the “activity change, negative = inhibition” value is -6.25%.

As to `O=C(O)CCCN1C(=O)/C(=C\c2ccccc2OCc2ccccc2)SC1=S`, the Potency is 7.31 µM (active).

In the case of `O=C1NC(=O)C(=C2CCCCCC2)S1`, the “activity change, negative = inhibition” value is 39.3%.

For `COc1ccc(OC)c(/C=C/c2ccc3cccc(O)c3n2)c1`, the Potency is 20.6 µM (active).

`CCCC(C)NC(=O)c1ccc(C2SCC(=O)N2Cc2ccco2)cc1` (centres undefined): the “activity change, negative = inhibition” value was -16.5%.

For the compound `CNCc1ccccc1Sc1ccc(O)c(O)c1`, the Potency was 23.1 µM (active).

As to `CNC(=S)N/N=C1\C(=O)c2cccc3cccc1c23`, the Potency was 18.4 µM (active).

In the case of `CC(C)(C)NNC(=S)Nc1cccc(F)c1`, the “activity change, negative = inhibition” value was -8.63%.

Take `COc1ccc(N=N/C(=C\O)C(=O)c2ccco2)cc1`: the “activity change, negative = inhibition” value was 118%.
